# Test results published in publication PMC4336329 (PLoS ONE, 2015).
# The campaign covered roughly 310,000 compounds. About 14,000 (4.5%) showed an effect of 50% or more. The effect is printed as a negative number. Only a selection was taken, and strong results are over-represented in it overall.
# Molecular target: human ether-à-go-go-related gene (hERG) potassium channel (human, UniProt Q12809)
# Assay: primary screen, population patch clamp on CHO cells stably expressing hERG; higher = less effect of the substance
# 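Also: peak tail current of the secondary pulse compared with the same well before compound.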
# Chain of human ether-à-go-go-related gene (hERG) potassium channel (Q12809 whole entry, looked up): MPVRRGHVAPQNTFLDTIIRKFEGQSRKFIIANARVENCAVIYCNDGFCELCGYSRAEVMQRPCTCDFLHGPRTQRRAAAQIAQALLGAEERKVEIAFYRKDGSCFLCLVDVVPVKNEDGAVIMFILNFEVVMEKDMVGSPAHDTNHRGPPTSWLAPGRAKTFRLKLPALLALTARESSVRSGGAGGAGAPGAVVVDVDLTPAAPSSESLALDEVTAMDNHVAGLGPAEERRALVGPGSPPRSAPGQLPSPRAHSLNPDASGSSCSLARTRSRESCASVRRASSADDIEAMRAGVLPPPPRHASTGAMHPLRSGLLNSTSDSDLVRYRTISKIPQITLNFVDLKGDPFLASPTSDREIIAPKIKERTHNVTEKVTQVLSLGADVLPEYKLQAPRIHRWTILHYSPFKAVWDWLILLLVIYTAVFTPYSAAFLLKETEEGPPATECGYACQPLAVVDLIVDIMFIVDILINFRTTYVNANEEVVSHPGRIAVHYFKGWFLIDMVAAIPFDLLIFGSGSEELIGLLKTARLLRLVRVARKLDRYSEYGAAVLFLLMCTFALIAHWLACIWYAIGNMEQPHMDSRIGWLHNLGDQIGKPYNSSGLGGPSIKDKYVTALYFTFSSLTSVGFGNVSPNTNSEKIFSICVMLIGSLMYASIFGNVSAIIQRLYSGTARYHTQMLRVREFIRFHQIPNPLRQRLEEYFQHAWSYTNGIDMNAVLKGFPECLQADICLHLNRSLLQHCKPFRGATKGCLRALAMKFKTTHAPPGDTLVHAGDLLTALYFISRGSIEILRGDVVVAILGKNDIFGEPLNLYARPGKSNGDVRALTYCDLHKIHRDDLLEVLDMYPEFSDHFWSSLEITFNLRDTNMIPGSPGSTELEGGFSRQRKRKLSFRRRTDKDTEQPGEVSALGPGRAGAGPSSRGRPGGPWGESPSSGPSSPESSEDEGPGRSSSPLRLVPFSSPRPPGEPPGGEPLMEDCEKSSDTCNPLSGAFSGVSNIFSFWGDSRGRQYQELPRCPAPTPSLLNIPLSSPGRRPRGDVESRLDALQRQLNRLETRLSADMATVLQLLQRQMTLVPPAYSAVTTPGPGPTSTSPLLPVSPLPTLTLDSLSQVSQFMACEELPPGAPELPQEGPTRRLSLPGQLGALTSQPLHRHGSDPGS
row,Structure (SMILES),"hERG current change (%, negative = inhibition) at 10uM [%]"
1,CCCCN(C)CCN1C(=O)C2C(C(=O)Nc3ccc(OC)cc3)C3C=CC2(O3)C1C(=O)NC1CCCCC1 (centres unmarked),-8.93
2,COc1cc(Nc2ccc(S(=O)(=O)N3CCN(C)CC3)cc2[N+](=O)[O-])cc(OC)c1,-28.6
3,CCOC(=O)c1c(CN(C)C)n(-c2ccccc2)c2cc(Br)c(OC)cc12,-58.6
4,CC(=O)c1c(N2CCN(C)CC2)nc(=S)n(-c2cc(C)ccc2C)c1C,28.7
5,CCc1cccc(CC)c1NC(=O)COC(=O)Cc1ccsc1,21.2
6,COCCNc1nc(N)c([N+](=O)[O-])c(NC2CCCCC2)n1,4.56
7,COc1ccc(NS(=O)(=O)c2ccc(-c3cnc(C4CC4)o3)cc2)cc1OC,14.6
8,COc1ccc(CCNC/C=C/c2ccccc2)cc1.Cl,-51.4
9,COc1ccccc1N1CCN(C(=O)CCn2c(=O)[nH]c3ccsc3c2=O)CC1,8.71
10,c1ccc2c(c1)nc(Nc1ccc(N3CCCCC3)cc1)c1nncn12,-13.8
11,COc1ccc(OC)c(S(=O)(=O)N/N=C(/C)c2c[nH]c3ccccc23)c1,14.1
12,O=C(Nc1nncs1)Oc1ccccc1,8.98
13,COc1ccc(C(=O)N/N=C/c2c(CO)cnc(C)c2O)cc1,-1.9
14,Cc1onc(-c2ccccc2)c1C(=O)OCC(=O)NC(C)c1ccc(Cl)cc1 (centres unmarked),-7.03
15,Cc1cc([N+](=O)[O-])nn1CCCC(=O)NCc1ccccc1,-5.8
16,COc1cccc(O)c1CN1CCC(C(=O)Nc2ccc(Oc3cccnc3)cc2)CC1,-47.4
17,Cc1cc(C)c2c(n1)nn1c(N3CCN(c4ccccc4)CC3)cc(C)nc21,4.66
18,CC1(C)CC(=O)C2=C(C1)N(c1cccnc1)C(N)=C(C#N)C2c1cccs1 (centres unmarked),-5.86
19,O=C(CSc1nc2ccccc2c(=O)n1Cc1ccco1)c1ccc(F)cc1,9.22
20,COc1cccc(Cn2c(=S)[nH]c3ccc(N4CCOCC4)cc3c2=O)c1,-8.19
21,CN1CCN(NC(=O)c2ccc(S(=O)(=O)N3CC4(C)CC3CC(C)(C)C4)cc2)CC1.Cl (centres unmarked),-2.07
22,CC(C)NC(=O)/C(=C/c1ccco1)c1ccccc1,-2.25
23,COC(=O)CNc1nc(Cl)nc(Nc2ccc(C)cc2)n1,18.3
24,CCN(CC(=O)NC1CC1)S(=O)(=O)c1ccccc1,10
25,Cc1nccn1-c1ccc(C(F)(F)F)cc1[N+](=O)[O-],11.2
26,CCc1ccc(C(C(=O)NC2CCCC2)N(C(=O)/C=C/C(=O)Nc2cc(C)on2)c2ccccc2C)cc1 (centres unmarked),9.58
27,CCOC(=O)c1[nH]c(C)c(C(=O)Nc2ccccc2F)c1C,-11.2

row,Structure (SMILES),"hERG current change (%, negative = inhibition) at 10uM [%]"
1,COc1ccccc1C(=O)NC(=O)COC(=O)c1oc2ccccc2c1C,1.8
2,CCN(CC)c1ccc(/C=C(/C#N)C(=O)NC(C)C)o1,-1.68
3,CC(C)C1N=C(c2ccc3c(c2)OCO3)CC(c2ccccc2O)N1 (centres unmarked),-20.5
4,Cc1cc(C)c(C)c(OCC(O)CN2CCN(c3ccccn3)CC2)c1.Cl (centres unmarked),-54.4
5,COc1ccc(OC)c(CN2CCN(C(=O)c3cccc(S(=O)(=O)Nc4ccc(C)cc4)c3)CC2)c1,-34.6
6,CC(C(=O)NC1CCCC1)N1CCN(S(=O)(=O)c2ccc(C(C)(C)C)cc2)CC1 (centres unmarked),-19.8
7,Cc1cccc(C)c1-n1ncc(C(=O)NC2CCCC2)c1C1CCNCC1,18.9
8,CCOC(=O)C1CCCN(Cc2nc(N)nc(Nc3ccccc3)n2)C1 (centres unmarked),-71.2
9,Cc1cccc(-c2nnc(SCc3nc4ccccc4[nH]3)n2Cc2ccco2)c1,-48.8
10,CCOc1ccc(Nc2cc(C)nc(N3CCOCC3)n2)cc1,0.875
11,O=C(COc1cccc2c1CCN(Cc1ccc(Br)cc1)C2=O)N1CCOCC1,-58.4
12,O=C(Nc1ccc([N+](=O)[O-])cn1)c1cc(-c2cccc(Br)c2)nc2ccccc12,17.6
13,COc1ccccc1S(=O)(=O)Cc1ccc(C(=O)N2CCN(c3ccc(C)cc3)C(C)C2)o1 (centres unmarked),-24.6
14,COc1cccc(C(=O)N2CCC(N3CC(C)OC(C)C3)CC2)c1.O=C(O)C(=O)O (centres unmarked),14.4
15,Cc1cccc(-n2c(SCC(=O)NCc3ccco3)nnc2-c2ccco2)c1,-75.7
16,Cc1sc2ncnc(NCc3cccs3)c2c1C,-61.7
17,COc1ccc(CN(C)CC(=O)Nc2cccc3ccccc23)cc1F,-13.4
18,COc1cc(CN2CCC(C(=O)NCC(C)(C)CN(C)C)CC2)ccc1OCc1ccccc1.O=C(O)C(=O)O,13.6
19,CCOc1ccc(C(=O)Nc2ccccc2CC)cc1[N+](=O)[O-],-21.9
20,O=C(c1cccc(OC2CCN(C3CCCC3)CC2)c1)N1CCCCCCC1,-36
21,CCN1CCCC1CNCc1cccc(OC)c1OCc1ccccc1F.Cl (centres unmarked),-54.4
22,CC1CCc2nc(NC(=O)CN3CCN(Cc4ccc5c(c4)OCO5)CC3)sc2C1 (centres unmarked),-66.7
23,CCCC(=O)N1CCN(c2nc3ccccc3s2)CC1,-24.7
24,O=C(C1CCCN(c2ncnc3c2nc2n3CCCCC2)C1)N1CCN(c2ccc(Cl)cc2)CC1 (centres unmarked),-54.8
25,CC(C)(C)c1ccc(OCC(O)CN2CCCC2)cc1.Cl (centres unmarked),-35.7
26,O=C(Nc1ccc(Oc2cccnc2)cc1)C1CCN(Cc2ccc(F)cc2)CC1,-55.2
